From PubChem
Hits are enriched below; roughly 6% of the tested compounds scored in any of these assays.
Tau fluor cs: counter-screen for tau fibril formation inhibitors. tau K18 P301L Alexa594 fluorescence, heparin fibrillization. Potency, µM (highest dose often 57.7 µM), without a hit: at the top dose activity change, negative = decrease. 280,000 tested, 0.93% active. AID 1463; note: nearly all actives have a fitted effect of over 55% in size
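Human tau K18 P301L (15 uM unlabeled, 0.24 uM Alexa 594-labeled) in 100 mM sodium acetate pH 7 with 20 uM heparin, 6 hr at 37 C. ThT 30 uM added, 1 hr ambient; Alexa 594 FP and total fluorescence read at 555/632 nm.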
Tau fibril FP: blocks human tau fibril formation measured by polarization; P10636; 280,000 tested, 0.39% active; AID 1468; Potency, µM (doses to about 57.7 µM), without a hit: at the highest dose activity, negative = inhibition, hits mostly inhibitors; K18 P301L tau heparin fibrillization, Alexa594 FP, 6 h; note: nearly all actives have a fitted effect of over 55% in size
Target sequence (P10636 561-689 P618L limits assumed): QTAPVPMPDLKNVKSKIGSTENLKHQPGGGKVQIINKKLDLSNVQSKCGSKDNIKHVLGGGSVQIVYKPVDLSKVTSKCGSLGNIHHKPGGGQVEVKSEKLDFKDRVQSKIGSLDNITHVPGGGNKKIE
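Recombinant K18 P301L […], labeled with Alexa 594 at 0.24 uM over 15 uM unlabeled; heparin inducer 20 uM final; 37 C, 6 hr; FP endpoint.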
Tau ThT inhib: tau fibrillization inhibition (ThT binding); recombinant tau K18 P301L (four-repeat tau fragment), heparin-induced fibrillization, ThT fluorescence; Potency, µM (titrated, usually from 57.4 µM), for inactives: at the highest dose activity, negative = inhibition, actives largely listed as inhibitors; 270,000 tested, 2.1% active; AID 1460; note: nearly all actives have a fitted effect of over 55% in size
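K18 P301L tau (15 uM + 0.24 uM Alexa 594-tagged), heparin 20 uM, NaOAc pH 7, 6 h 37 C; ThT 30 uM, 1 h RT, ex 450/em 510 nm.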
PLK1 PBD inh: inhibitors of human PLK1 polo-box domain binding; Potency, µM, inactives show max response, negative = inhibition, most hits filed as inhibitors; P53350; Plk1 PBD binding of FITC phosphopeptide, fluorescence polarization; 360,000 tested, 2.8% active; note: series mostly up to about 57 µM; nearly all actives have a fitted effect of over 65% in size
VDR inh: inhibitors of human vitamin D receptor | Potency, µM, for inactives: max response, negative = inhibition, actives largely listed as inhibitors | 400,000 tested, 0.93% active | VDR-SRC2-3 peptide fluorescence polarization, 2 h
Target sequence (P11473 whole entry, looked up): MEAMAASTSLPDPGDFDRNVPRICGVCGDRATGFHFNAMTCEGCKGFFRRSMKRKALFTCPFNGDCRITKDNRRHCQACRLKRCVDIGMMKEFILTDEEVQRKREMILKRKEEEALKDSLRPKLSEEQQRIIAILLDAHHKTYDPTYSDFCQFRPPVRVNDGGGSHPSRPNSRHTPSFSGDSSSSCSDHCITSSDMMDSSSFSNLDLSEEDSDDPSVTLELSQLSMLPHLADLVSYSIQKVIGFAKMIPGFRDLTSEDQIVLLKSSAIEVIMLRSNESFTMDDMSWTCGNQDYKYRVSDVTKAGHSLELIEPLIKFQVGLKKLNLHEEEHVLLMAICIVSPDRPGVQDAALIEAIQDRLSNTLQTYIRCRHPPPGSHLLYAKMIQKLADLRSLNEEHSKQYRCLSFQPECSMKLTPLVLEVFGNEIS
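Signal is fluorescence polarization, reporting how far test compounds block the interaction of VDR with the SRC2-3 coregulator peptide after a 2 h room-temperature incubation.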
Sfp PPTase inh: inhibitors of Bacillus subtilis Sfp phosphopantetheinyl transferase; Q9F4F7; Biochemical Sfp PPTase activity, qHTS; Potency, µM, for the others: largest response in the series, negative = inhibition, actives largely listed as inhibitors; 310,000 tested, 3.5% active; AID 1490;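 note: the enzyme is Sfp with the accession as filed and its product quenches rhodamine fluorescence; 0% = enzyme reaction without inhibitor and -100% = no enzyme wells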
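After 15 min at room temperature with compound, 15 nM Sfp received 5 uM rhodamine-CoA plus 12.5 uM BHQ-2-ybbR (50 mM Hepes pH 7.6, 10 mM MgCl2). Rate came from the fluorescence difference over 30 min, ex 525/em 598 nm.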
* = called active by the depositor; ? = inconclusive; . = no result shown; [ ] = dose if it differs, or a comment. Calls come from the whole dose curve; as a rule, active = well fitted curve in the direction sought with a large enough effect; inconclusive = small, poorly fitted or top-dose-only effect, or another doubt; inactive = no such curve, though single readings can be large; an effect the other way counts as inactive or inconclusive. Unless noted, % is set by controls: 0 for no effect and ±100 for the full control effect; potency is the fitted concentration of half-maximal effect.

SMILES	Tau fluor cs	Tau fibril FP	Tau ThT inhib	PLK1 PBD inh	VDR inh	Sfp PPTase inh
Cc1cc(C)cc(NC(=O)N2CCC(N3CCCCC3)CC2)c1	-5.8%	-8.2%	-1.3%	.	10.2%	.
CCOc1cccc(C(=O)NNC(=O)C2C3C=CC(C3)C2C(=O)O)c1 (stereo not given)	.	.	.	-12.9%	10.8%	35.5µM*
COc1ccc(N(CC(=O)Nc2cccc(C(C)=O)c2)S(=O)(=O)c2ccccc2)c(OC)c1	?	-8.9%	-11.4%	.	5.2%	.
COc1ccc(C)cc1Nc1n[n+](-c2ccccc2)c(-c2ccc(OC)c(OC)c2OC)s1	.	.	.	-13.0%	-5.3%	-28.4%
CCCc1cc(=O)[nH]c(SCC(=O)N2CCCc3ccccc32)n1	-10.1%	-5.4%	?	21.2µM*	-13.8%	1.7%
CC(=O)[C@]1(O)Cc2c(O)c3c(c(O)c2[C@@H](O[C@H]2C[C@H](N)[C@H](O)[C@H](C)O2)C1)C(=O)c1c(O)cccc1C3=O	?	25.1µM*	4.47µM*	.	1.0%	?
COC(=O)c1ccc(C(NC(=O)OCc2ccccc2)/C(=C/[C@@H](C)C(=O)NCc2nc3ccccc3n2C)c2cccnc2)cc1 (stereo not given in full)	-14.1%	13.0%	?	.	.	-0.4%
O=[N+]([O-])c1ccc(C[n+]2cccc3ccc4cccnc4c32)cc1	2.7%	11.6%	3.5%	9.47µM*	79.4µM*	14.1µM*
O=C1OCCN1C(=O)[C@H]1[C@H](c2ccccc2)C(c2ccccc2)=NN1c1ccccc1	?	3.6%[81.3 µM]	-7.5%[81.4 µM]	-0.3%	-16.4%	-2.0%
CCCC[C@H](NC(=O)[C@H](CC(C)C)NC(=O)CNC(=O)[C@@H](NC(=O)[C@H](Cc1ccccc1)NC(=O)[C@H](CO)NC(=O)[C@@H](N)CC(=O)O)C(C)C)C(N)=O	.	.	.	.	1.1%	-3.0%
CC(C)(C)OC(=O)N1O[C@H]2C[C@@H]1[C@@H]1[C@@H]2N=NN1C12CC3CC(CC(C3)C1)C2	.	.	.	-8.3%	-3.0%	.
O=C(O)CCN1C(=O)/C(=C/c2ccc(-c3nc4ccccc4s3)o2)SC1=S	-25.5%	-5.0%	1.26µM*	9.47µM*	?	-21.3%
CC1=C(C#N)C(/C=N/OCc2ccc(F)cc2Cl)CC(=O)N1 (stereo not given)	2.6%	-8.7%	0.1%	29.9µM*	?	12.0%
O=C1C2=C(c3ccccc31)[N+](=O)[C@@H]1CCCC[C@@H]1N2[O-]	-18.1%	?	?	?	-8.5%	56.2µM*
Cc1ccc(CSCCC(=O)NCc2ccc(F)cc2Cl)cc1	-15.3%	1.8%	-8.2%	.	-8.4%	.
O=C(Nc1ccc(OCc2ccccc2)cc1)Nc1nnc([C@@H]2C[C@H](O)[C@@H](CO)O2)s1	.	.	.	-2.7%	.	.
CCc1ccc(CN/C=C/C(=O)c2ccc(Br)cc2)cc1	-26.8%	-2.5%	-22.9%	23.8µM*	-11.7%	4.7%
Cc1ccccc1NS(=O)(=O)c1ccc2[nH]c3c(c2c1)CCCCC3	14.1µM*[quencher]	4.6%	-11.0%	.	4.0%	.
COc1ccc(/C=N/NC(=O)C[n+]2ccccc2)c(OC)c1	2.2%	4.5%	-1.6%	0.8%	-8.6%	23.8%
COc1ccc(Cl)cc1Nc1ccc2cc(S(=O)(=O)N3CCCCC3)ccc2n1	10µM*[quencher]	0.1%	-8.9%	.	5.7%	.
Oc1ccc2cccnc2c1	6.6%	-2.2%	11.6%	26.7µM*	-6.3%	-0.3%
CC(C)C(=O)Nc1ccc2nc(SCCOc3ccccc3)sc2c1	-3.0%	-3.0%	2.8%	.	4.6%	.
COc1ccc(CNc2oc(/C=C/c3cccc(OC)c3)nc2C#N)cc1	6.31µM*[quencher]	?	?	.	8.8%	.
CC1=C(C(=O)N(C(C)C)C(C)C)CC(CC(=O)NCCc2ccccn2)C(=O)N1Cc1ccc(F)cc1 (stereo not given)	.	.	.	-5.0%	.	.
CC(C)CO/N=C1/C[C@@H](O)[C@@H](O)[C@@H]2[C@H]3C(=O)N(c4ccc(F)cc4F)C(=O)[C@@H]3CC[C@H]12	-6.9%[11.6 µM]	-3.1%[11.6 µM]	-7.2%[11.5 µM]	.	.	-1.8%
CCCn1c(=O)c(C(=O)Nc2ccccc2C)c(O)c2ccccc21	.	.	.	1.2%	-5.5%	35.5µM*
Cn1cnnc1Sc1ccc(C(=O)OCC(=O)Nc2cc(Cl)cc(Cl)c2)cc1[N+](=O)[O-]	12.6µM*[quencher]	-3.7%	?	-19.7%	-5.8%	7.0%
Cc1ccc(O)c(N=Cc2cc(Cc3ccccc3)cc([N+](=O)[O-])c2O)c1	?	?	8.91µM*	?	-10.2%	8.91µM*
CC(C)CC1NC(=S)N(C2CCCCC2)C1=O (stereo not given)	-6.4%	1.5%	0.1%	2.99µM*	-23.8%	9.6%
C/C(=N\NC(=S)Nc1cccc(C)c1)c1ccco1	7.2%	5.3%	-0.7%	?	-1.6%	9.4%
